Experimental data as given in PubChem BioAssay AID1159580 (chemical genetic matrix, 2015).
The whole screen tested about 5,500 compounds, of which about 2,000 (36%) were called active. Roughly 18% stayed inconclusive and do not appear here. Some of the results follow. A number with no mark means an inactive call. Cut-off read from the data, not from the text of the source: active = normalized growth mostly below about 0.91 (no sharp cut-off); inconclusive = no clear call, values can overlap the other calls; inactive = mostly above about 0.92.

Assay: chemical genetic growth profiling, strain panel (AID 1159580);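 note: tested at 20 µM; growth read once vehicle control cultures reached saturation at 30 °C; 1 = growth at the plate median or of vehicle wells; lower values mean less growth of the strain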
Conditions: growth OD

CC[C@@]1(O)C(=O)OCc2c1cc1n(c2=O)Cc2cc3ccccc3nc2-1
normalized growth (S. cerevisiae deletion strains, locus YJR066W, strain TOR1, hits give low values): 0.665 (active)
normalized growth (S. cerevisiae deletion strains, locus YJR075W, strain HOC1, hits give low values): 0.88
normalized growth (S. cerevisiae deletion strains, locus YKL009W, strain mrt4, hits give low values): 0.936
normalized growth (S. cerevisiae deletion strains, locus YKL068W, hits give low values): 0.951
normalized growth (S. cerevisiae deletion strains, locus YKL085W, strain MDH1 (second series), hits give low values): 0.796 (active)
normalized growth (S. cerevisiae deletion strains, locus YKL085W, strain MDH1, hits give low values): 0.796 (active)
normalized growth (S. cerevisiae deletion strains, locus YKL160W, strain elf1, hits give low values): 0.965
normalized growth (S. cerevisiae deletion strains, locus YKL190W, strain CNB1, hits give low values): 0.948
normalized growth (S. cerevisiae deletion strains, locus YKR001C, strain vps1, hits give low values): 0.549 (active)
normalized growth (S. cerevisiae deletion strains, locus YKR026C, strain gcn3, hits give low values): 0.919 (active)
normalized growth (S. cerevisiae deletion strains, locus YKR091W, strain srl3, hits give low values): 0.914 (active)
normalized growth (S. cerevisiae deletion strains, locus YLL001W, strain dnm1, hits give low values): 0.831 (active)
normalized growth (S. cerevisiae deletion strains, locus YLL026W, hits give low values): 0.727 (active)
normalized growth (S. cerevisiae deletion strains, locus YLL041C, strain sdh2, hits give low values): 0.924 (active)
normalized growth (S. cerevisiae deletion strains, locus YLR027C, strain aat2, hits give low values): 0.653 (active)
normalized growth (S. cerevisiae deletion strains, locus YLR039C, strain RIC1, hits give low values): 0.692
normalized growth (S. cerevisiae deletion strains, locus YLR058C, strain SHM2, hits give low values): 0.881 (active)
normalized growth (S. cerevisiae deletion strains, locus YLR102C, strain apc9, hits give low values): 0.913 (active)
normalized growth (S. cerevisiae deletion strains, locus YLR113W, strain HOG1, hits give low values): 0.711 (active)
normalized growth (S. cerevisiae deletion strains, locus YLR221C, strain rsa3, hits give low values): 0.693 (active)
normalized growth (S. cerevisiae deletion strains, locus YLR258W, strain gsy2, hits give low values): 0.78 (active)
normalized growth (S. cerevisiae deletion strains, locus YLR262C, strain YPT6 (second series), hits give low values): 0.484 (active)
normalized growth (S. cerevisiae deletion strains, locus YLR262C, strain YPT6, hits give low values): 0.662
normalized growth (S. cerevisiae deletion strains, locus YLR268W, strain sec22, hits give low values): 0.63 (active)
normalized growth (S. cerevisiae deletion strains, locus YLR320W, strain mms22, hits give low values): 0.108 (active)
normalized growth (S. cerevisiae deletion strains, locus YLR330W, strain CHS5, hits give low values): 0.893 (active)
normalized growth (S. cerevisiae deletion strains, locus YLR342W, strain FKS1 (second series), hits give low values): 0.732 (active)
normalized growth (S. cerevisiae deletion strains, locus YLR342W, strain FKS1, hits give low values): 0.647 (active)
normalized growth (S. cerevisiae deletion strains, locus YLR357W, strain rsc2, hits give low values): 1
normalized growth (S. cerevisiae deletion strains, locus YLR370C, strain arc18, hits give low values): 0.832 (active)
normalized growth (S. cerevisiae deletion strains, locus YLR371W, strain rom2, hits give low values): 0.929
normalized growth (S. cerevisiae deletion strains, locus YLR384C, strain iki3, hits give low values): 0.96
normalized growth (S. cerevisiae deletion strains, locus YLR418C, strain cdc73, hits give low values): 0.857
normalized growth (S. cerevisiae deletion strains, locus YML016C, strain PPZ1, hits give low values): 0.998
normalized growth (S. cerevisiae deletion strains, locus YML032C, strain rad52, hits give low values): 0.0917 (active)
normalized growth (S. cerevisiae deletion strains, locus YML120C, strain ndi1, hits give low values): 0.868 (active)
normalized growth (S. cerevisiae deletion strains, locus YML124C, strain tub3, hits give low values): 0.903 (active)
normalized growth (S. cerevisiae deletion strains, locus YMR058W, strain fet3, hits give low values): 0.705 (active)
normalized growth (S. cerevisiae deletion strains, locus YMR078C, strain ctf18, hits give low values): 0.111 (active)
normalized growth (S. cerevisiae deletion strains, locus YMR125W, strain sto1, hits give low values): 0.856 (active)
normalized growth (S. cerevisiae deletion strains, locus YMR129W, hits give low values): 0.893 (active)
normalized growth (S. cerevisiae deletion strains, locus YMR205C, strain PFK2, hits give low values): 0.798 (active)
normalized growth (S. cerevisiae deletion strains, locus YMR223W, strain ubp8, hits give low values): 0.671 (active)
normalized growth (S. cerevisiae deletion strains, locus YMR231W, strain pep5, hits give low values): 0.268 (active)
normalized growth (S. cerevisiae deletion strains, locus YMR263W, strain SAP30, hits give low values): 0.847 (active)
normalized growth (S. cerevisiae deletion strains, locus YMR307W, strain GAS1, hits give low values): 0.461 (active)
normalized growth (S. cerevisiae deletion strains, locus YNL067W, strain RPL9B, hits give low values): 0.781 (active)
normalized growth (S. cerevisiae deletion strains, locus YNL071W, strain lat1, hits give low values): 0.744 (active)
normalized growth (S. cerevisiae deletion strains, locus YNL128W, strain TEP1, hits give low values): 0.937
normalized growth (S. cerevisiae deletion strains, locus YNL153C, strain GIM3, hits give low values): 0.892
normalized growth (S. cerevisiae deletion strains, locus YNL183C, strain NPR1, hits give low values): 0.643 (active)
normalized growth (S. cerevisiae deletion strains, locus YNL209W, strain ssb2, hits give low values): 0.87 (active)
normalized growth (S. cerevisiae deletion strains, locus YNL233W, strain BNI4, hits give low values): 0.804 (active)
normalized growth (S. cerevisiae deletion strains, locus YNL248C, strain rpa49, hits give low values): 0.679 (active)
normalized growth (S. cerevisiae deletion strains, locus YNL250W, strain rad50, hits give low values): 0.152 (active)
normalized growth (S. cerevisiae deletion strains, locus YNL271C, strain bni1, hits give low values): 0.814 (active)
normalized growth (S. cerevisiae deletion strains, locus YNL298W, strain CLA4, hits give low values): 0.74 (active)
normalized growth (S. cerevisiae deletion strains, locus YNL307C, strain MCK1, hits give low values): 0.505 (active)
normalized growth (S. cerevisiae deletion strains, locus YNL322C, strain KRE1 (second series), hits give low values): 0.465 (active)
normalized growth (S. cerevisiae deletion strains, locus YNR049C, strain mso1, hits give low values): 0.947
normalized growth (S. cerevisiae deletion strains, locus YNR052C, strain pop2, hits give low values): 0.207 (active)
normalized growth (S. cerevisiae deletion strains, locus YOL006C, strain TOP1, hits give low values): 0.971
normalized growth (S. cerevisiae deletion strains, locus YOL012C, strain htz1): 0.487
normalized growth (S. cerevisiae deletion strains, locus YOL147C, strain pex11, hits give low values): 0.807 (active)
normalized growth (S. cerevisiae deletion strains, locus YOR001W, strain rrp6, hits give low values): 0.847 (active)
normalized growth (S. cerevisiae deletion strains, locus YOR061W, strain CKA2, hits give low values): 0.912
normalized growth (S. cerevisiae deletion strains, locus YOR069W, strain VPS5, hits give low values): 0.883 (active)
normalized growth (S. cerevisiae deletion strains, locus YOR070C, strain gyp1, hits give low values): 0.739 (active)
normalized growth (S. cerevisiae deletion strains, locus YOR080W, strain dia2, hits give low values): 0.543 (active)
normalized growth (S. cerevisiae deletion strains, locus YOR083W, strain WHI5, hits give low values): 0.814 (active)
normalized growth (S. cerevisiae deletion strains, locus YOR106W, strain vam3, hits give low values): 0.366 (active)
normalized growth (S. cerevisiae deletion strains, locus YOR136W, strain idh2, hits give low values): 0.915 (active)
normalized growth (S. cerevisiae deletion strains, locus YOR144C, strain elg1, hits give low values): 0.542 (active)
normalized growth (S. cerevisiae deletion strains, locus YOR184W, strain ser1, hits give low values): 0.67 (active)
normalized growth (S. cerevisiae deletion strains, locus YOR231W, strain MKK1, hits give low values): 0.78 (active)
normalized growth (S. cerevisiae deletion strains, locus YOR265W, strain rbl2, hits give low values): 0.796 (active)
normalized growth (S. cerevisiae deletion strains, locus YOR270C, strain vph1, hits give low values): 0.576 (active)
normalized growth (S. cerevisiae deletion strains, locus YOR290C, strain snf2, hits give low values): 0.746 (active)
normalized growth (S. cerevisiae deletion strains, locus YOR316C, strain cot1, hits give low values): 0.942
normalized growth (S. cerevisiae deletion strains, locus YPL051W, strain arl3, hits give low values): 0.828 (active)
normalized growth (S. cerevisiae deletion strains, locus YPL078C, strain atp4, hits give low values): 0.868 (active)
normalized growth (S. cerevisiae deletion strains, locus YPL106C, strain sse1, hits give low values): 0.879
normalized growth (S. cerevisiae deletion strains, locus YPL240C, strain hsp82, hits give low values): 0.857 (active)
normalized growth (S. cerevisiae deletion strains, locus YPL256C, strain CLN2, hits give low values): 0.784 (active)
normalized growth (S. cerevisiae deletion strains, locus YPR119W, strain clb2, hits give low values): 0.893 (active)
normalized growth (S. cerevisiae deletion strains, locus YPR141C, strain kar3, hits give low values): 0.836 (active)
normalized growth (S. cerevisiae deletion strains, locus YPR163C, strain tif3, hits give low values): 0.276 (active)
normalized growth (S. cerevisiae deletion strains, locus YPR167C, strain met16, hits give low values): 0.795 (active)
normalized growth (S. cerevisiae deletion strains, strain wtn01, hits give low values): 0.739 (active)
normalized growth (S. cerevisiae strains, strain wild type, hits give low values): 0.892 (active)
